# According to the OligoGym collection:
# Molecular target: RTN4
# Assay: pooled miR-30 sensor sort-seq; sequence = guide strand
# Conditions: shRNA
# Further: reference of the scale not given here.
row,Sequence,sensor-assay potency score (higher = more potent)
1,TTCTAGGTCAGTATATTCCCTG,-0.784
2,TAAATCTCTATCTATGAGTAGA,-0.547
3,TAACTAACTTCTCTTCTTCATC,-0.896
4,TATCTGTTGTGACATAATCTGT,-0.595
5,TTTTGTGTTATCTAAACTGAGC,-0.981
6,TTTCTGAAGACACAACTTCATC,-1.21
7,TTGTGACATAATCTGTCTCAGA,-1.04
8,TTCACTTTCACATGCTTCCTGT,-0.0605
9,TATTACTAACTAACTTCTCTTC,-0.121
10,TTTCTGAAGTAGGATCTCCTAA,-0.155
11,TTTCTGAGTATTCTAATTCTGA,-0.686
12,TAAAGATCTAACAACGATCTGT,0.175

# Molecular target: RTTN
# Assay: as above
# Conditions: shRNA
row,Sequence,sensor-assay potency score (higher = more potent)
1,TTGTATTTGCTCATCTCTGTTA,-0.347
2,TTAGTAAGTCTAGACAGCCATC,-1.38
3,TTCAAATCAAACATACACCGTC,0.646
4,TATCATCTGTTTCTTCTCGTGC,0.159
5,TACTCTTCTGAATTACTCCTTT,0.0347
6,TTCAGGAGTAACTTCAACCAAA,-0.732
7,TAGAGATTTCTGATTTTCCTGA,0.353
8,TTTAATAACACCATCCTCCTTT,0.89
9,TTCTTCACTATGACTACCCAAA,-0.98
